Assay results taken from article PMC8384837, “Expanding the binding specificity for RNA recognition by a PUF domain”.

What follows are sequences tested against PUM1 PUF domain R4-GPS (Homo sapiens, UniProt Q14671 828-1176, N971G;H972P;Q975S) (assay: yeast three-hybrid, YBZ-1, SC-Leu-His + 0.5 mM 3-AT, 4 days). Conditions: tags: N-Gal4 AD-HA kept; label: inside an RPR1-promoter hybrid RNA with tandem MS2 sites; ssRNA.
Summary of the method: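 The interaction score is the log change in how often each variant appears, from input to selection. Frequencies came from PCR-amplified, Illumina-sequenced repeat regions of Pumilio-1 PUF domain libraries grown in strain YBZ-1 (LexA–MS2 coat fusion, HIS3 reporter) alongside matching RNA elements. Input plates were SC-Leu and selection plates were SC-Leu-His + 0.5 mM 3-AT, each for four days, and the log2 calculation used a pseudocount of 1 where a variant was absent.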

Sequence of PUM1 PUF domain R4-GPS (Q14671 828-1176 N971G/H972P/Q975S): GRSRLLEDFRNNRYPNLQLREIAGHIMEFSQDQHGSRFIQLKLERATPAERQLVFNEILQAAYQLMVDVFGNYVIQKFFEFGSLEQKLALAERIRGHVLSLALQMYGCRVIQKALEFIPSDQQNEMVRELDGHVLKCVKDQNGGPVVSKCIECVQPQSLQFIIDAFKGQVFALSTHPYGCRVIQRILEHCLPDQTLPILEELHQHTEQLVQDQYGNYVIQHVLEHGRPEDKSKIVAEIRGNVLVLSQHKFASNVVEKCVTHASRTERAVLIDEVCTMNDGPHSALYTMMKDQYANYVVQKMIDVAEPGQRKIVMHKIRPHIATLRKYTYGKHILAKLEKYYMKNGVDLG

Sequence	binding signal
GGCUAGAACUAGUGGAUCCCCCGGCGCCCGGCGGCUCGAGCCCGGGUAAGUGUAAAUAGUCUGCAUGCCGCCGGGCGCCAUGCCUGCAGGUCGACUCUAGAAAACAUG	4.4 log2 enrichment (interaction score)
GGCUAGAACUAGUGGAUCCCCCGGCGCCCGGCGGCUCGAGCCCGGGUAAGUGUAUAUAGUCUGCAUGCCGCCGGGCGCCAUGCCUGCAGGUCGACUCUAGAAAACAUG	2.94 log2 enrichment (interaction score)
GGCUAGAACUAGUGGAUCCCCCGGCGCCCGGCGGCUCGAGCCCGGGUAAGUGUACAUAGUCUGCAUGCCGCCGGGCGCCAUGCCUGCAGGUCGACUCUAGAAAACAUG	1.84 log2 enrichment (interaction score)
